# Screening data (PubChem BioAssay)
# A selection: hits, their analogues and other compounds. The true share with any hit is near 2.9%.
# SMARCA2 activ – activators of SMARCA2 function. MG213 cells, MMTV-luciferase reporter, dexamethasone, overnight. activation, % at 9.1 µM. 370,000 compounds, 1% hits. AID 652017; in the data active = activation above about 7.8%
# FXN GAA850 act – activators of GAA850 frataxin (FXN) promoter | HEK293 lucGAA850 FXN promoter luciferase reporter, 24 h; percent of 10 µM SAHA response | activation, % at 6 µM | 360,000 compounds, 0.56% hits;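 active = activation above the average of all compounds screened plus 3 SD, cutoff fixed separately per campaign, cut at about 7.5% in these data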
# FAS TE block – inhibitors of human fatty acid synthase thioesterase domain; P49327; recombinant FAS-TE, OMFH fluorogenic substrate, fluorescence endpoint; inhibition, % at 15 µM; 360,000 compounds, 0.67% hits; AID 602261;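 active = compounds whose normalised, plate-corrected inhibition of enzyme fluorescence in the single-dose primary screen is 50% or more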
# Target sequence (P49327 whole entry, looked up, the tested form may be a part): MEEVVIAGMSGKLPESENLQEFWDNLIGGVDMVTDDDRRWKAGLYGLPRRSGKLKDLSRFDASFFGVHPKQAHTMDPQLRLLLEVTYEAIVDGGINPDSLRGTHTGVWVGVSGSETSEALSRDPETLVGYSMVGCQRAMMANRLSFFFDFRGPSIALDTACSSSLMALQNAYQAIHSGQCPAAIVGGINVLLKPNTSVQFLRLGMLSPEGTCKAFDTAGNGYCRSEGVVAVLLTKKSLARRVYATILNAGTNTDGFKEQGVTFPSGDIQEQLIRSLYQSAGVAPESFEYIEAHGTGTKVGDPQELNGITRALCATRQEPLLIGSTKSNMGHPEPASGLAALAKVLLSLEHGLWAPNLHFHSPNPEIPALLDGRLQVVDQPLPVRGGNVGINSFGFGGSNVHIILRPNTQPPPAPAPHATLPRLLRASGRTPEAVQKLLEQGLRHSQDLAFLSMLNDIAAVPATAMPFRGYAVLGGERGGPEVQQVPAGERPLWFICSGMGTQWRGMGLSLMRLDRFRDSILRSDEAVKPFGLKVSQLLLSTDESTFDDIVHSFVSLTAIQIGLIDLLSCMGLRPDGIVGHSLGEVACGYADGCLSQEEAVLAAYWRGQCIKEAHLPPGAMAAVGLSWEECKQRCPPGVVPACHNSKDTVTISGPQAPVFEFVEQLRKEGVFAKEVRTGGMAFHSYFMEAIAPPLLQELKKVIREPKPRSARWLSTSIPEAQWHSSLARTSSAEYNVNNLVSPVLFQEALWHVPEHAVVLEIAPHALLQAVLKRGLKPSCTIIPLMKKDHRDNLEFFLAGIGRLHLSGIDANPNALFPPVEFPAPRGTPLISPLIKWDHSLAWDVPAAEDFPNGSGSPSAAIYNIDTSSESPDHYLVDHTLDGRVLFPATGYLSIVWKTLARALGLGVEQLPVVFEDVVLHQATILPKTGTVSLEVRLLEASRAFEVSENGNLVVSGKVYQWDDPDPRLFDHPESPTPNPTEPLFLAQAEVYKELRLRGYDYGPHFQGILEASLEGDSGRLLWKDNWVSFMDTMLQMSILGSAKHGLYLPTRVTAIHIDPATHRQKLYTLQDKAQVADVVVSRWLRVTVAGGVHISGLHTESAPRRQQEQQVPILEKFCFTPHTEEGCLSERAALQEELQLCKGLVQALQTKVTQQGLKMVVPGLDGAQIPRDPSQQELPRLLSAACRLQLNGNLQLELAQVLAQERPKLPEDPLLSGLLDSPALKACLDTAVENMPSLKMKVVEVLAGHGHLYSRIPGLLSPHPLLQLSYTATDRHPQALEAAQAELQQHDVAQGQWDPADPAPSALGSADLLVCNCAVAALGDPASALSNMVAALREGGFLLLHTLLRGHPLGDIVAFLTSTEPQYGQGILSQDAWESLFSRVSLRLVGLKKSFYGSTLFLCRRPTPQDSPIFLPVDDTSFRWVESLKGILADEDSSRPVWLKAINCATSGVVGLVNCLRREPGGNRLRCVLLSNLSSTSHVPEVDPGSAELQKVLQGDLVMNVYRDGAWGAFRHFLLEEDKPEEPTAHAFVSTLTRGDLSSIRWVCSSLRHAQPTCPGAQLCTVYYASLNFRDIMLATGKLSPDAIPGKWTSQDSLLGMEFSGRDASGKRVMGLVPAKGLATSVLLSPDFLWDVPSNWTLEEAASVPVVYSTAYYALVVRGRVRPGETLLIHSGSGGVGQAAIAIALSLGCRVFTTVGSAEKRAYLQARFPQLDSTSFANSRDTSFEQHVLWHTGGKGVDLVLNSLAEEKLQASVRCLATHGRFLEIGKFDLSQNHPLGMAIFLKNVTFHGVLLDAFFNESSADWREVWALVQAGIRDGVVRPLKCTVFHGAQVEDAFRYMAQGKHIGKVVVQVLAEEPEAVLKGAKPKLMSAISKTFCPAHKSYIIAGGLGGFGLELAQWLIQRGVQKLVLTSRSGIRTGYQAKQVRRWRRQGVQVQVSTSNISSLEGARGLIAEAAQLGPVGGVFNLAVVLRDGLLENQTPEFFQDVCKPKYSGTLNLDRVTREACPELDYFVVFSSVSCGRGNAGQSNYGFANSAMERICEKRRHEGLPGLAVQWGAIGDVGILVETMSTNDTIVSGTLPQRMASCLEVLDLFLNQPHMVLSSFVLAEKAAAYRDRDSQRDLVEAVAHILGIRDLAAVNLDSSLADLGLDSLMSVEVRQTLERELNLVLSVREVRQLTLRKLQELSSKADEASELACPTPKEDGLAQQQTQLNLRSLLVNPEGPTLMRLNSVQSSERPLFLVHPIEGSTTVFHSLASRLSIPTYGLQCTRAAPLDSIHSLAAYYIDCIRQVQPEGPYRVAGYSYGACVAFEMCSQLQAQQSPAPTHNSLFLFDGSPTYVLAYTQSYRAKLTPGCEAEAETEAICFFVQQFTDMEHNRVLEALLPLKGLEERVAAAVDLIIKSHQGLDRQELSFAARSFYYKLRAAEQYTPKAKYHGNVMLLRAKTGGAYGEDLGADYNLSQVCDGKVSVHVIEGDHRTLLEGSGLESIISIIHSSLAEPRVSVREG
# proKLK7 act – activators of human kallikrein-7 zymogen | activation, % at 7 µM | 370,000 compounds, 0.9% hits | purified proKLK7, EDANS-DABCYL substrate fluorescence; 100% is mature enzyme control, 0% vehicle;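 active = activation above the mean of all tested compounds plus 3 SD, computed per campaign excluding outliers beyond control limits, cut at about 13% in these data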
# GAA30 counter – counter-screen for GAA850 frataxin promoter activators: GAA30 promoter activation; shares compounds with FXN GAA850 act; HEK293 lucGAA30 FXN promoter luciferase, 24 h; DMSO = 0%, 5 µM ipriflavone = 100%; activation, % at 6 µM; 1,900 compounds, 66% hits; AID 588350;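 active = mean activation above the mean of solvent-only control wells plus 3 SD, cut at about 22% in these data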;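 note: counterscreen of GAA850 promoter hits where activity marks nonselective or luminescence artifacts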
# GAA850 confirm – confirmation of GAA850 frataxin (FXN) promoter activators; shares compounds with FXN GAA850 act; HEK293 lucGAA850 FXN promoter luciferase reporter, 24 h; 100% = activation by SAHA; activation, % at 6 µM; 1,900 compounds, 86% hits;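 active = mean activation above a set limit taken from the primary screen, cut at about 8% in these data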
# Hits are given with their value; - = inactive; . = not tested or not shown.
SMILES,SMARCA2 activ,FXN GAA850 act,FAS TE block,proKLK7 act,GAA30 counter,GAA850 confirm
CC(C)CNC(=O)c1ccccc1NC(=O)c1ccccc1N(C)S(=O)(=O)c1ccccc1,-,13,-,-,-,-
CCc1ccc(-c2cn(C3CCCCC3)c(=S)[nH]2)cc1,-,8.0,-,-,58.2,24.3
O=C(Nc1ccc(Cl)c(Cl)c1)C1=Cc2ccccc2OC1,-,9.1,-,-,86,34
CCCCN1C(=O)/C(=C/C=C2\SCCN2C)SC1=S,-,9.8,-,-,.,.
COc1ccc(Nc2nc(N)nc(CSC(=S)N3CCN(C)CC3)n2)cc1,-,-,-,-,.,.
O=C(N/N=C/C(Br)=C/c1ccccc1)NC1CCCCC1,-,9.8,-,-,51,22
COc1ccc(OCCNc2cc(N3CCOCC3)ccc2[N+](=O)[O-])cc1,-,-,-,-,.,.
CC1=C(C(=O)OCC2CCCO2)C(c2cccc(C(F)(F)F)c2)C2=C(CC(c3ccco3)CC2=O)N1 (stereo unspecified),-,-,-,-,.,.
CC(=O)N(C)c1ccc(OCC(O)Cn2c3ccc(Cl)cc3c3cc(Cl)ccc32)cc1 (stereo unspecified),-,10,-,-,-,11
COc1ccc(C(C)N2CC34C=CC(O3)C(C(=O)O)C4C2=O)cc1 (stereo unspecified),-,-,-,-,.,.
Nc1cccc2c1C(=O)N(CCOc1ccc(F)cc1)C2=O,-,8.1,-,-,106,26
Cc1c(C(=O)Nc2ccccn2)oc2ccccc12,-,-,-,-,.,.
CC(=C/c1ccccc1)/C=N/NC(=O)c1cccs1,-,-,-,-,.,.
Nc1ccccc1C#CC(=O)c1ccccc1,-,14,-,-,-,-
COC(=O)[C@@H]1[C@@H](C#N)C2(c3ccccc3-c3ccccc32)N(c2ccc(Cl)cc2)N1C#N,-,12,-,-,-,19
CN(C)C(=S)N=c1ssc(=S)n1Cc1ccccc1,-,21,-,-,-,28
O=C(Nc1ccccc1)NC(Cc1ccc(O)cc1)C(=O)O (stereo unspecified),-,-,-,-,.,.
COc1ccc(Nc2cnn(-c3nc4ccccc4s3)c(=O)c2Cl)cc1,12,20,-,-,31,39
Cc1nc2ccc(NC(=O)c3cccs3)cc2s1,-,-,-,-,.,.
O=C(Nc1ccc(Cl)c(Cl)c1)N(CCCN1CCOCC1)Cc1cccnc1,-,-,-,-,.,.
COc1cc2sc3cc(NCCCN4CCOCC4)ccc3c(=O)c2cc1OC,-,9.8,-,-,114,37
COc1cccc(-c2nc(CS(=O)CC(=O)NC3CC3)c(C)o2)c1 (stereo unspecified),-,-,-,-,.,.
CC(C)OC(=O)NC(C)(C)COC(=O)Nc1cccc(Cl)c1,-,-,-,-,.,.
COc1ccc(OCc2nc(N)nc(Nc3ccc(C)cc3)n2)cc1,-,8.8,-,-,67,25
Cc1ccc(C(=O)N2CCC3(CC2)Oc2ccc(Cl)cc2C(=O)C32CC(c3ccc(Cl)cc3)=NO2)s1 (stereo unspecified),-,-,-,-,.,.
SMILES,SMARCA2 activ,FXN GAA850 act,FAS TE block,proKLK7 act,GAA30 counter,GAA850 confirm
COC(=O)c1ccc(-c2ccc3c(c2)[C@]2(CCC[C@@H](OCc4ccccc4)[C@@H]2NC(=O)CCc2ccccc2)C(=O)N3Cc2ccccc2)cc1,-,.,.,-,.,.
CCOC(=O)c1ccc(NC(=O)c2ccccc2[N+](=O)[O-])cc1,-,-,-,-,.,.
CCCn1cnc2c(cnn2-c2ccc(F)cc2)c1=O,-,10.0,-,-,59,18
CCCc1cc(C(=O)Nc2cccc(C(C)=O)c2)no1,7.9,25,-,-,76,23
Cc1nc(NC(=O)c2ccc(Br)s2)sc1C(=O)N(C)C,-,8.4,-,-,115,33
COC(=O)c1ccc(NN=Nc2ccc(C)cc2)cc1,-,7.8,-,-,84,31
COc1cc2c(cc1OC)-c1nnc(-c3cccs3)n1C(C)(C)C2,-,13.3,-,-,-,8.2
O=C(NCCc1ccccc1)c1cc(-c2ccco2)on1,-,13,-,-,153,54
Cc1ccc(-c2cc(C(F)F)n3ncc(C(=O)N4CCN(c5ccccn5)CC4)c3n2)cc1,-,-,-,-,.,.
COC(=O)CCS(=O)(=O)c1nc(-c2ccccc2)cc(C(F)(F)F)n1,.,-,-,.,.,.
CC(C)(C)C1=CC(=O)C(N2CCOCC2)=CC1=O,-,-,-,-,.,.
Oc1csc(Cc2nc(-c3ccc(Br)cc3)cs2)n1,-,7.6,-,-,96,38
CCOC(=O)C1=C(COC(=O)/C=C/c2ccccc2Cl)NC(=O)NC1C (stereo unspecified),-,8.0,-,-,49,19
Cc1ccc(-c2nnc(-c3ccccc3Br)o2)cc1,-,-,-,-,.,.
Nc1cccc(-c2cn3cccnc3n2)c1,-,-,-,-,.,.
COc1cc([N+](=O)[O-])ccc1NC(=O)COC(=O)CCS(=O)(=O)c1ccc(C)cc1,-,-,-,-,.,.
Cc1cc(NC(=O)CCCS(=O)(=O)c2nc(-c3cccs3)cc(C(F)(F)F)n2)no1,-,9.6,-,-,-,-
COc1ccc(-c2nnc(Nc3nc4c(OC)cccc4s3)o2)c(OC)c1,-,9.0,-,-,-,23
Fc1ccc(Nc2ccnc(Nc3ccc(F)cc3)n2)cc1,-,8.4,-,-,106.8,34.1
CCOc1cc(/C=N/NC(=O)C2CCCC2)ccc1O,-,-,-,-,.,.
O=C(NC1CCN(Cc2ccccc2Cl)CC1)c1ccccc1,-,-,-,-,.,.
O=C(c1ccc2c(c1)OCO2)N1CCC2(CC1)Oc1ccc(F)cc1C(=O)C21CC(c2cccnc2)=NO1 (stereo unspecified),-,-,-,-,.,.
COc1ccc(CNC(=O)C[C@H]2C[C@H](C(=O)N3CCOCC3)[C@@]3(CCC4CCCC4)c4[nH]c5cc(-c6ccco6)ccc5c4CCN3C2=O)cc1OC,-,-,-,-,.,.
O=c1cc(-c2ccccc2)c2ccc(O)c(CN3CCCCC3)c2o1,-,-,-,-,.,.
Oc1ccc(Nc2ccnc3cc(Cl)ccc23)cc1,-,10,-,-,39,11
SMILES,SMARCA2 activ,FXN GAA850 act,FAS TE block,proKLK7 act,GAA30 counter,GAA850 confirm
CC(C)(C)OC(=O)NCCCCCNC(=O)c1[nH]cnc1C(=O)N[C@@H](CCCCNC(=O)OC(C)(C)C)C(=O)OC(C)(C)C,.,-,68.4,.,.,.
O=C(O)CC(C(=O)Nc1ccc(Cl)cc1Cl)C1CCCO1 (stereo unspecified),-,-,-,-,.,.
COc1ccc(Nc2nc(N)nc(CSC(=S)N3CCCCC3)n2)cc1,-,8.2,-,-,69,23
O=C(C[C@H]1C[C@H](C(=O)N2CCOCC2)[C@@]2(CCC3CCCC3)c3[nH]c4cc(-c5ccco5)ccc4c3CCN2C1=O)NCC12CC3CC(CC(C3)C1)C2,-,-,-,-,.,.
CC(C)N=c1scc(-c2ccco2)n1/N=C/c1ccc(O)c(O)c1,-,12,-,-,68,42
CCOC(=O)C1=C(C)NC2=C(C(=O)CCC2)C1c1cn(Cc2ccc(Cl)cc2Cl)nc1-c1ccccc1 (stereo unspecified),-,13,-,-,22,7.8
COc1ccc(CNC(=O)c2c(-c3cc(Cl)c(OC)c(Cl)c3)noc2C)cc1,-,10,-,-,-,11
Cc1cccc(N2C(=O)SC(N(C)c3ccccc3)C2=O)c1 (stereo unspecified),-,-,-,-,.,.
Cc1cc(O)c(NC(=O)c2ccc(Br)o2)cc1C,-,9.3,-,-,91,27
